Reference: the supplement of paper PMC9262897, “Low-cost anti-mycobacterial drug discovery using engineered E. coli” (Nature Communications, 2022)
Where a name gives a salt, the structure may show the parent alone. ± gives the standard deviation of the averaged measurements.

Legend:
Assay in all cases: growth (OD600 after 10 h); higher = more growth (less inhibition)
[1] = test system: E. coli TESEC Alr+ wild-type control; details: compound 0.1 mM; raw OD600 reference: median of DMSO wells 0.241, cell-free background 0.041
Experimental: (§1)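 TESEC Mtb Alr E. coli, or the Alr+ wild-type control, in 384-well plates with Prestwick library compounds at 0.1 mM and 1% DMSO, across arabinose induction levels of 1E3 to 1E7 nM. Growth is read as OD600 after 10 h at 37 °C in triplicate biological replicates.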

E. coli TESEC Mtb Alr [2] = details: compound 0.1 mM
Experimental: as §1

E. coli TESEC Mtb Asd = details: compound 0.1 mM
Experimental: (§2)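 TESEC E. coli strains in which the native enzyme is deleted and replaced by arabinose-inducible Mtb Asd, DapB, CysH or TrpD, each grown in its selective medium. Strains were screened against the Prestwick library at 0.1 mM and 1% DMSO in 384-well format at low and high arabinose induction. Growth is read as OD600 after 10 h in triplicate.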

E. coli TESEC Mtb DapB = details: compound 0.1 mM
Experimental: as §2

[3] = test system: E. coli TESEC Alr+ wild-type control; details: compound 0.1 mM; raw OD600 reference: median of DMSO wells 0.49, cell-free background 0.052
Experimental: (§3)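 TESEC Mtb Alr E. coli (ΔaraC ΔtolC ΔentC Δalr ΔdadX, arabinose-inducible Mtb Alr) or the Alr+ wild-type control strain, grown in defined M9-fructose medium without D-alanine in 96-well plates with Prestwick library compounds at 0.1 mM and 1% DMSO. Low Alr induction is 0.1 µM arabinose and high induction is 10 mM arabinose.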

E. coli TESEC Mtb Alr [4] = details: compound 0.1 mM; remark: listed apart in the source
Experimental: as §3

[5] = arabinose 1000 nM, raw OD600 reference: median of DMSO wells 0.294, cell-free background 0.041
[6] = arabinose 10000 nM, raw OD600 reference: median of DMSO wells 0.264, cell-free background 0.041
[7] = arabinose 100000 nM, raw OD600 reference: median of DMSO wells 0.201, cell-free background 0.041
[8] = arabinose 1000000 nM, raw OD600 reference: median of DMSO wells 0.193, cell-free background 0.041
[9] = arabinose 10000000 nM, raw OD600 reference: median of DMSO wells 0.146, cell-free background 0.041
[10] = arabinose induction (level): High, raw OD600 reference: median of DMSO wells 0.331, cell-free background 0.041
[11] = arabinose induction (level): Low, raw OD600 reference: median of DMSO wells 0.417, cell-free background 0.041
[12] = arabinose induction (level): High, raw OD600 reference: median of DMSO wells […], cell-free background 0.041
[13] = arabinose induction (level): Low, raw OD600 reference: median of DMSO wells 0.227, cell-free background 0.041
[14] = arabinose 100 nM, raw OD600 reference: median of DMSO wells 0.413, cell-free background 0.052
[15] = arabinose 10000000 nM, raw OD600 reference: median of DMSO wells […], cell-free background 0.052

C=C(NC(=O)C(=C)NC(=O)c1csc(C2=N[C@@H]3c4csc(n4)[C@H]4NC(=O)c5csc(n5)[C@H]([C@](C)(O)[C@@H](C)O)NC(=O)[C@H]5CSC(=N5)/C(=C/C)NC(=O)[C@H]([C@@H](C)O)NC(=O)c5csc(n5)[C@]3(CC2)NC(=O)[C@H](C)NC(=O)C(=C)NC(=O)[C@H](C)NC(=O)[C@H]([C@@H](C)CC)N[C@@H]2C=Cc3c([C@H](C)O)cc(nc3[C@H]2O)C(=O)O[C@@H]4C)n1)C(N)=O [Thiostrepton]
growth [1]: 0.297 ± 0.021 | growth (E. coli TESEC Mtb Alr [2]; [5]): 0.327 ± 0.004 | growth (E. coli TESEC Mtb Alr [2]; [6]): 0.298 ± 0.013 | growth (E. coli TESEC Mtb Alr [2]; [7]): 0.397 ± 0.0046 | growth (E. coli TESEC Mtb Alr [2]; [8]): 0.185 ± 0.0083 | growth (E. coli TESEC Mtb Alr [2]; [9]): 0.229 ± 0.02 | growth (E. coli TESEC Mtb Asd; [10]): 0.295 ± 0.053 | growth (E. coli TESEC Mtb Asd; [11]): 0.299 ± 0.091 | growth (E. coli TESEC Mtb DapB; [12]): 0.164 ± 0.047 | growth (E. coli TESEC Mtb DapB; [13]): 0.194 ± 0.058 | growth [3]: 0.603 ± 0.094 | growth (E. coli TESEC Mtb Alr [4]; [14]): 0.415 ± 0.019 | growth (E. coli TESEC Mtb Alr [4]; [15]): 0.316 ± 0.032

COc1cccc(N(C)C(=S)Oc2ccc3c(c2)CCCC3)n1 [Liranaftate]
growth [1]: 0.213 ± 0.0062 | growth (E. coli TESEC Mtb Alr [2]; [5]): 0.259 ± 0.0073 | growth (E. coli TESEC Mtb Alr [2]; [6]): 0.2888 ± 0.0012 | growth (E. coli TESEC Mtb Alr [2]; [7]): 0.167 ± 0.0063 | growth (E. coli TESEC Mtb Alr [2]; [8]): 0.1202 ± 0.0011 | growth (E. coli TESEC Mtb Alr [2]; [9]): 0.149 ± 0.0092 | growth (E. coli TESEC Mtb Asd; [10]): 0.297 ± 0.025 | growth (E. coli TESEC Mtb Asd; [11]): 0.426 ± 0.045 | growth (E. coli TESEC Mtb DapB; [12]): 0.196 ± 0.013 | growth (E. coli TESEC Mtb DapB; [13]): 0.224 ± 0.0065 | growth [3]: 0.385 ± 0.0054 | growth (E. coli TESEC Mtb Alr [4]; [14]): 0.407 ± 0.038 | growth (E. coli TESEC Mtb Alr [4]; [15]): 0.127 ± 0.0031

CCOC(=O)C1=C(C)NC(C)=C(C(=O)OCC)C1c1ccccc1/C=C/C(=O)OC(C)(C)C [Lacidipine]
growth [1]: 0.2596 ± 0.0023 | growth (E. coli TESEC Mtb Alr [2]; [5]): 0.308 ± 0.013 | growth (E. coli TESEC Mtb Alr [2]; [6]): 0.247 ± 0.0068 | growth (E. coli TESEC Mtb Alr [2]; [7]): 0.201 ± 0.017 | growth (E. coli TESEC Mtb Alr [2]; [8]): 0.119 ± 0.0029 | growth (E. coli TESEC Mtb Alr [2]; [9]): 0.156 ± 0.0078 | growth (E. coli TESEC Mtb Asd; [10]): 0.299 ± 0.12 | growth (E. coli TESEC Mtb Asd; [11]): 0.346 ± 0.043 | growth (E. coli TESEC Mtb DapB; [12]): 0.157 ± 0.0032 | growth (E. coli TESEC Mtb DapB; [13]): 0.182 ± 0.0034 | growth [3]: 0.521 ± 0.056 | growth (E. coli TESEC Mtb Alr [4]; [14]): 0.429 ± 0.017 | growth (E. coli TESEC Mtb Alr [4]; [15]): 0.322 ± 0.023

C[C@H]1NC(=O)NC1=O [Methylhydantoin-5-(D)]
growth [1]: 0.257 ± 0.0085 | growth (E. coli TESEC Mtb Alr [2]; [5]): 0.323 ± 0.014 | growth (E. coli TESEC Mtb Alr [2]; [6]): 0.268 ± 0.005 | growth (E. coli TESEC Mtb Alr [2]; [7]): 0.2 ± 0.019 | growth (E. coli TESEC Mtb Alr [2]; [8]): 0.186 ± 0.0032 | growth (E. coli TESEC Mtb Alr [2]; [9]): 0.156 ± 0.0032 | growth (E. coli TESEC Mtb Asd; [10]): 0.46 ± 0.085 | growth (E. coli TESEC Mtb Asd; [11]): 0.467 ± 0.0073 | growth (E. coli TESEC Mtb DapB; [12]): 0.202 ± 0.012 | growth (E. coli TESEC Mtb DapB; [13]): 0.244 ± 0.012 | growth [3]: 0.607 ± 0.018 | growth (E. coli TESEC Mtb Alr [4]; [14]): 0.405 ± 0.015 | growth (E. coli TESEC Mtb Alr [4]; [15]): 0.321 ± 0.015

O=C1Cc2cc(CCN3CCN(c4nsc5ccccc45)CC3)c(Cl)cc2N1 [Ziprasidone  Hydrochloride]
growth [1]: 0.133 ± 0.0045 | growth (E. coli TESEC Mtb Alr [2]; [5]): 0.174 ± 0.008 | growth (E. coli TESEC Mtb Alr [2]; [6]): 0.249 ± 0.0058 | growth (E. coli TESEC Mtb Alr [2]; [7]): 0.195 ± 0.0098 | growth (E. coli TESEC Mtb Alr [2]; [8]): 0.179 ± 0.0086 | growth (E. coli TESEC Mtb Alr [2]; [9]): 0.201 ± 0.0095 | growth (E. coli TESEC Mtb Asd; [10]): 0.418 ± 0.051 | growth (E. coli TESEC Mtb Asd; [11]): 0.363 ± 0.035 | growth (E. coli TESEC Mtb DapB; [12]): 0.222 ± 0.027 | growth (E. coli TESEC Mtb DapB; [13]): 0.308 ± 0.076 | growth [3]: 0.427 ± 0.011 | growth (E. coli TESEC Mtb Alr [4]; [14]): 0.378 ± 0.0087 | growth (E. coli TESEC Mtb Alr [4]; [15]): 0.338 ± 0.013

CN(C)CCC[C@@]1(c2ccc(F)cc2)OCc2cc(C#N)ccc21 [Escitalopram oxalate]
growth [1]: 0.201 ± 0.0062 | growth (E. coli TESEC Mtb Alr [2]; [5]): 0.281 ± 0.014 | growth (E. coli TESEC Mtb Alr [2]; [6]): 0.251 ± 0.015 | growth (E. coli TESEC Mtb Alr [2]; [7]): 0.199 ± 0.0081 | growth (E. coli TESEC Mtb Alr [2]; [8]): 0.157 ± 0.0041 | growth (E. coli TESEC Mtb Alr [2]; [9]): 0.143 ± 0.007 | growth (E. coli TESEC Mtb Asd; [10]): 0.297 ± 0.14 | growth (E. coli TESEC Mtb Asd; [11]): 0.398 ± 0.064 | growth (E. coli TESEC Mtb DapB; [12]): 0.179 ± 0.012 | growth (E. coli TESEC Mtb DapB; [13]): 0.202 ± 0.014 | growth [3]: 0.435 ± 0.007 | growth (E. coli TESEC Mtb Alr [4]; [14]): 0.412 ± 0.011 | growth (E. coli TESEC Mtb Alr [4]; [15]): 0.352 ± 0.0066

Nc1c2c(nc3ccccc13)CCCC2 [Tacrine hydrochloride]
growth [1]: 0.22 ± 0.0053 | growth (E. coli TESEC Mtb Alr [2]; [5]): 0.263 ± 0.012 | growth (E. coli TESEC Mtb Alr [2]; [6]): 0.248 ± 0.0067 | growth (E. coli TESEC Mtb Alr [2]; [7]): 0.214 ± 0.042 | growth (E. coli TESEC Mtb Alr [2]; [8]): 0.149 ± 0.014 | growth (E. coli TESEC Mtb Alr [2]; [9]): 0.168 ± 0.007 | growth (E. coli TESEC Mtb Asd; [10]): 0.242 ± 0.052 | growth (E. coli TESEC Mtb Asd; [11]): 0.316 ± 0.076 | growth (E. coli TESEC Mtb DapB; [12]): 0.222 ± 0.024 | growth (E. coli TESEC Mtb DapB; [13]): 0.228 ± 0.014 | growth [3]: 0.513 ± 0.063 | growth (E. coli TESEC Mtb Alr [4]; [14]): 0.41 ± 0.01 | growth (E. coli TESEC Mtb Alr [4]; [15]): 0.37 ± 0.017
